Reference: the supplement of paper PMC8728848
Shown is part of a subset that was picked to be rich in the strongest signals.

Assays:
Experiment in all cases: glycan array binding signal (z-score within array); higher = stronger binding
Conditions in all cases: glycan notation: IUPAC condensed, linker removed
[1] = target: GlcNAc(a1-4)Gal(b1-4)GlcNAc(b1-3)Gal(b1-4)GlcNAc
Procedure, shortened: (§1)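 Arrays were curated from the Consortium for Functional Glycomics database, 3228 in total, and kept only where the protein sequence was available. Binding is expressed as a within-array Z-score. This score was averaged across arrays of the same protein sequence at different concentrations or buffers and across linkers, and negative values can be read as non-binding.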

[2] = target: GlcNAc(b1-2)[GlcNAc(b1-6)]Man(a1-6)[GlcNAc(b1-4)][GlcNAc(b1-2)Man(a1-3)]Man(b1-4)GlcNAc(b1-4)GlcNAc
Procedure, shortened: as §1

[3] = target: GlcNAc(b1-3)Gal(b1-4)GlcNAc(b1-3)Gal(b1-4)GlcNAc(b1-2)[GlcNAc(b1-3)Gal(b1-4)GlcNAc(b1-3)Gal(b1-4)GlcNAc(b1-6)]Man(a1-6)[GlcNAc(b1-3)Gal(b1-4)GlcNAc(b1-3)Gal(b1-4)GlcNAc(b1-2)Man(a1-3)]Man(b1-4)GlcNAc(b1-4)[Fuc(a1-6)]GlcNAc
Procedure, shortened: as §1

GlcNAc(b1-3)GalNAc = target: GlcNAc(b1-3)GalNAc
Procedure, shortened: as §1

Man(a1-3)[Man(a1-6)]Man = target: Man(a1-3)[Man(a1-6)]Man
Procedure, shortened: as §1

[4] = target: Man(a1-3)[Man(a1-6)]Man(b1-4)GlcNAc(b1-4)GlcNAc
Procedure, shortened: as §1

[5] = target: Neu5Ac(a2-3)Gal(b1-3)[Fuc(a1-4)]GlcNAc
Procedure, shortened: as §1

[6] = target: Neu5Ac(a2-3)Gal(b1-3)[GlcNAc(b1-6)]GalNAc
Procedure, shortened: as §1

Neu5Ac(a2-3)Gal(b1-4)Glc = target: Neu5Ac(a2-3)Gal(b1-4)Glc
Procedure, shortened: as §1

[7] = target: Neu5Ac(a2-3)Gal(b1-4)GlcNAc(b1-2)[Neu5Ac(a2-3)Gal(b1-4)GlcNAc(b1-4)]Man(a1-3)[GlcNAc(b1-4)][Neu5Ac(a2-3)Gal(b1-4)GlcNAc(b1-2)[Neu5Ac(a2-3)Gal(b1-4)GlcNAc(b1-6)]Man(a1-6)]Man(b1-4)GlcNAc(b1-4)GlcNAc
Procedure, shortened: as §1

[8] = target: Neu5Ac(a2-3)Gal(b1-4)GlcNAc(b1-3)GalNAc
Procedure, shortened: as §1

[9] = target: Neu5Ac(a2-3)Gal(b1-4)GlcNAc(b1-6)[Gal(b1-3)]GalNAc
Procedure, shortened: as §1

[10] = target: Neu5Ac(a2-3)Gal(b1-4)GlcNAc6S
Procedure, shortened: as §1

[11] = target: Neu5Ac(a2-3)Gal(b1-4)[Fuc(a1-3)]GlcNAc(b1-2)Man
Procedure, shortened: as §1

[12] = target: Neu5Ac(a2-3)Gal6S(b1-4)GlcNAc
Procedure, shortened: as §1

Neu5Ac(a2-6)Gal = target: Neu5Ac(a2-6)Gal
Procedure, shortened: as §1

[13] = target: Neu5Ac(a2-6)Gal(b1-4)GlcNAc(b1-2)Man(a1-6)[Gal(b1-4)GlcNAc(b1-2)Man(a1-3)]Man(b1-4)GlcNAc(b1-4)GlcNAc
Procedure, shortened: as §1

[14] = target: Neu5Ac(a2-6)Gal(b1-4)GlcNAc(b1-3)Gal(b1-4)GlcNAc(b1-2)Man(a1-3)[Neu5Ac(a2-6)Gal(b1-4)GlcNAc(b1-3)Gal(b1-4)GlcNAc(b1-2)Man(a1-6)]GalNAc
Procedure, shortened: as §1

[15] = target: Neu5Ac(a2-6)Gal(b1-4)GlcNAc(b1-3)Gal(b1-4)GlcNAc(b1-6)[Gal(b1-3)]GalNAc
Procedure, shortened: as §1

[16] = target: Neu5Ac(a2-6)Gal(b1-4)GlcNAc(b1-3)[Neu5Ac(a2-6)Gal(b1-4)GlcNAc(b1-6)]GalNAc
Procedure, shortened: as §1

[17] = target: Neu5Ac(a2-6)Gal(b1-4)GlcNAc(b1-6)GalNAc
Procedure, shortened: as §1

[18] = target: Neu5Ac(a2-8)Neu5Ac(a2-3)Gal(b1-4)GlcNAc
Procedure, shortened: as §1

[19] = target: Neu5Ac(b2-6)Gal(b1-4)GlcNAc
Procedure, shortened: as §1

Neu5Ac(b2-6)GalNAc = target: Neu5Ac(b2-6)GalNAc
Procedure, shortened: as §1

B1: BT3172pd (Bacteroides thetaiotaomicron) (protein)
chain: MLPLRAEHYYYKQISLKEGLPSNVRCILRDEQGFIWIGTKAGLGKFDGHQLKRYKHQANDPHSLLHNLIYQIAEDKQHNIWILTEKGIARYQQQSNNFTFPTDEEGNYITAYSFCLVPDGILFGGKDRIYKYSYKDSSLRLLQYFNANSFKITALSVWDSKTLLCCSRWTGLYLVDLQTGEHRRPPFDCGPEITSMITDSKNRIWIAPYSGGLRCYSRDGKLSASYTTHNSSLSNDIVLSLAEREEQLWIGTDGGGINILHPETGEISQLEYIPGRENYSLPANSILCLHNDYNNNVWAGSTCNGLISIREVSMKTYTDVVPGNDRGLSNGTVRSLYRQSPDSIWIGTDGGGINLFSPHTEKFTHYSSTWGDKVAFISGFTPGKLLISLFSKGVFVFNPATGEKQPFTIIDKETTTRLCNRGKSVNLYQNTPNTVLFLGDHIYQYHLKEKKFSTITEEEGKDIVGTLVPFDHQENLTYINDIKHIYELDDQTSRLKTVFECYTDTVISSVSHDEQGHFWIGSNFGLIHYDPVLKSRTLVPTNLFTEINMVLCDQKGKVWIGVDNMLFAYFIKEQKFVLFGESNGAIQNEYLPNARLVNEQGDAYIGGVKGMLRIDGQLLLNTSEMPELQLLDITINGESANHEWYNHPAKISVPWNSNISIRIMSREEDIFRQKIYRYQIEGLNNEYTESYNPELVIRSLLPGSYRIMASCTAKDGSWIPDQQVLELTVLPPWYRTHHHHHH
- glycan array binding signal (z-score) [1]: -0.207
- glycan array binding signal (z-score) [2]: -0.604
- glycan array binding signal (z-score) [3]: -0.268
- glycan array binding signal (z-score) (GlcNAc(b1-3)GalNAc): 3.09
- glycan array binding signal (z-score) (Man(a1-3)[Man(a1-6)]Man): -0.387
- glycan array binding signal (z-score) [4]: 0.075
- glycan array binding signal (z-score) [5]: -0.042
- glycan array binding signal (z-score) [6]: -0.406
- glycan array binding signal (z-score) (Neu5Ac(a2-3)Gal(b1-4)Glc): 4.78
- glycan array binding signal (z-score) [7]: -0.441
- glycan array binding signal (z-score) [8]: 0.355
- glycan array binding signal (z-score) [9]: -0.43
- glycan array binding signal (z-score) [10]: 2.43
- glycan array binding signal (z-score) [11]: -0.094
- glycan array binding signal (z-score) [12]: 0.228
- glycan array binding signal (z-score) (Neu5Ac(a2-6)Gal): 4.96
- glycan array binding signal (z-score) [13]: 0.765
- glycan array binding signal (z-score) [14]: -0.692
- glycan array binding signal (z-score) [15]: 6.02
- glycan array binding signal (z-score) [16]: 5.76
- glycan array binding signal (z-score) [17]: 0.094
- glycan array binding signal (z-score) [18]: -0.788
- glycan array binding signal (z-score) [19]: -1.02
- glycan array binding signal (z-score) (Neu5Ac(b2-6)GalNAc): 0.736
